# Measurements reported in PubChem BioAssay AID720533 (National Center for Advancing Translational Sciences (NCATS), 2013).
# Several values for one entry are separate records, joined by “and”; a condition that tells them apart may be missing. Identical values can stand only once. Out of some 18,000 compounds screened, about 750 (4.2%) were called active. Roughly 13% stayed inconclusive and do not appear here. Many of the other results were omitted from the sample, so actives are more common in it than they were. A number with no mark means an inactive call. Calls follow the shape of the full dose curve; tested in HEK293 cells. Starred links: 1 amine or outer side, 2 acyl side, 3 side chain; linkers in the order of their positions; H or OH if unused. Positions of bridges follow the written chain, without caps; N, C: chain ends. Non-standard residues stand in square brackets, D forms with d. Residues, ends and D or L forms follow the SMILES beside them. *: point of attachment. X15 = NC1=N[C@@H]([C@H](N[*:1])C(=O)[*:2])C[C@H](O)N1; ΔAla(Z-3-ureido) = NC(=O)N/C=C(\N)C(=O)O; β3hOrn = NCCC[C@H](N)CC(=O)*; Dap = NC[C@H](N)C(=O)O
# Assay: qHTS for Inhibitors of binding or entry into cells for Lassa Virus
# Details: Lassa virus pseudotyped entry inhibition, cell-based qHTS; series mostly up to 49.2 µM; activity change, negative = inhibition: at the top concentration
# % is scaled to controls: 0 for no effect and ±100 for the full control effect; potency is read from the fitted curve at half-maximal effect.
SMILES,"activity change, negative = inhibition",Potency
C#C[C@]1(OC(=O)CCCCCC)CC[C@H]2[C@@H]3CCC4=CC(=O)CC[C@@H]4[C@H]3CC[C@@]21C,–,31.6 µM (active)
NCCC[C@H](N)CC(=O)N[C@H]1CNC(=O)[C@H]([C@H]2C[C@H](O)NC(N)=N2)NC(=O)/C(=C/NC(N)=O)NC(=O)[C@H](CO)NC(=O)[C@H](CO)NC1=O (β3hOrn-[Dap]SS[ΔAla(Z-3-ureido)][X15]; lactam 1-C),6.4%,–
CCCN(C/C=C/I)C1CCc2ccc(O)cc2C1 (configuration not stated),3.69%,–
C[C@@H]1CC[C@H]2C(=O)N(Cc3ccc(Cl)cc3)C[C@@H](O)CN2[C@@H]1c1cccc(Br)c1,6.98% [at 8.59 µM],–
Fc1ccc(C(OCCN2CCN(C/C=C\c3ccccc3)CC2)c2ccc(F)cc2)cc1,–,28.2 µM (active)
CO[C@]1(NC(=O)CSC(F)F)C(=O)N2C(C(=O)O)=C(CSc3nnnn3CCO)CO[C@H]21,-13.4%,–
CC(=O)OCC(=O)[C@@]1(O)CCC2C3CCC4=CC(=O)CC[C@@]4(C)[C@]3(F)C(O)C[C@]21C (some centres not stated),2.6%,–
C#C[C@]1(O)CC[C@H]2[C@@H]3CCC4=CC(=O)CC[C@@H]4[C@H]3CC[C@@]21CC,-26.1%,–
COc1ccc(O[C@H]2C=C[C@@H](c3ccccc3)O[C@H]2CON=C[C@@H](C)[C@H](OCc2ccccc2)C(C)C)cc1,-25.5% [at 8.59 µM],–
Nc1nc2c(nc(Cl)n2C2OC(CO)C(O)C2O)c(=O)[nH]1 (configuration not stated),-8.45%,–
c1ccc2c(c1)[I+]c1ccccc1-2,–,0.891 µM (active)
O=c1cc(CN2CCCCCCC2)c2c(ccc3ccccc32)o1,-12.8%,–
Cc1ccc(S(=O)(=O)N2CCC(=O)N([C@H](COCc3ccccc3)Cc3ccccc3)CC2)cc1,-0.656%,–
C=C(C)C1CC=C(CO)CC1 (configuration not stated),-12%,–
c1ccc(CN2CCN(Cc3ccc4c(c3)CN(Cc3c[nH]c5ccccc35)CCO4)CC2)nc1,-8.46%,–
CC(C)CNc1cccc2c1S(=O)(=O)N[C@H](CC(C)C)CO2,23.9%,–
COc1ccc(O[C@H]2C=C[C@@H](c3ccccc3)O[C@H]2COC(=O)CCC(C)=NOC[C@@H](C)[C@H](OCc2ccccc2)C(C)C)cc1,-27.6% [at 8.59 µM],–
COC(=O)C(C(=O)OC)C1c2ccccc2C=C(C2CC2)N1C(=O)OC (configuration not stated),inactive,–
C#CCN([C@@H](C)C(=O)OCC)S(=O)(=O)c1ccc(Br)cc1F,21.8%,–
NCCCNCCCCN(CCCN)/[N+]([O-])=N/O,3.12%,–
CN(C)CCc1c[nH]c2ccc(Cn3cncn3)cc12,5.48%,–
O=C(C1CCCCC1)N1C[C@@H](n2cc(C3CC3)nn2)[C@@H](O)C[C@@H]1c1ccccc1,14.9%,–
Cc1cc2oc(=O)cc(-c3ccccc3)c2c(C)c1/C=C/c1ccc(F)cc1,-26.5%,–
CC(C)[C@@H](CC(=O)N[C@@H]1CCNC[C@H]1C(=O)N[C@H](CC(=O)N[C@@H](CCC(=O)O)CC(=O)O)Cc1ccccc1)NC(=O)C[C@H](CO)NC(=O)[C@@H]1CNCC[C@H]1N,-0.433%,–
CCOC(=O)C1C/C(=C\C(C)=O)c2cccc(C(F)(F)F)c2O1 (configuration not stated),7.88%,–
CCN(CC)CCCN=C1NC(c2ccccc2)C(C(=O)OC)=C(C)N1CC (configuration not stated),9.38% [at 8.59 µM],–

SMILES,"activity change, negative = inhibition",Potency
CCCCC[C@H](O)/C=C/[C@@H]1[C@@H](CC(=O)CCC(=O)O)[C@@H](O)C[C@H]1O,-8.8%,–
COC(=O)C(C(=O)OC)[C@@H](NC=O)c1ccccc1,3.12%,–
COC(=O)c1c(OCc2ccc(F)cc2)cc(=O)n2c1CCN(Cc1ccc3cccnc3c1)CC2,-12.1%,–
CCOC(=O)[C@H](CCc1ccccc1)N[C@@H](C)C(=O)N1CC2(C[C@H]1C(=O)O)SCCS2,-3.33%,–
C=CCOC(=O)N[C@@H](CC(C)C)C(C(=O)OC)=C(C)NCc1ccccc1,-29.4% [at 8.59 µM],–
CC(=O)OCC(COC(C)=O)OC(C)=O,inactive,–
CCC1(C2CCN(Cc3cccnc3)CC2)NC(=O)N(CC2COc3ccccc3O2)C1=O (configuration not stated),-0.768%,–
CN(Cc1cccc2ncccc12)C(=O)c1cnn(-c2nccc(-c3ccccc3F)n2)c1C1CC1,–,12.6 µM (active)
Fc1ccc(Cl)cc1-c1nc(Nc2ccncc2)c2nccnc2n1,-20.8%,–
O=C1C2=C(C(=O)c3ccccc31)[C@H]1O[C@](CCCCN3C(=O)c4ccccc4C3=O)(Cc3c1ccc1ccccc31)O2,10.1% [at 8.59 µM],–
C=CCN1C(=O)[C@]2(OCCC=C[C@H]2C)c2ccccc21,-16.5% [at 8.59 µM],–
C[C@@H](O)[C@@H]1NC(=O)[C@H](CCCCN)NC(=O)[C@H](Cc2c[nH]c3ccccc23)NC(=O)[C@H](Cc2ccccc2)NC(=O)[C@H](Cc2ccccc2)NC(=O)[C@H](CC(N)=O)NC(=O)[C@H](CCCCN)NC(=O)[C@@H](NC(=O)[C@@H]2CCCN2)CSSC[C@@H](C(=O)N[C@@H](CCCCN)C(=O)O)NC(=O)[C@H](CO)NC(=O)[C@H](CO)NC(=O)[C@H](Cc2ccccc2)NC1=O (H-PCKNFFWKTFSSCK-OH; disulfide 2-13),-1.87%,–
CCN1CCN(C(=O)N[C@@H](C(=O)N[C@@H]2C(=O)N3C(C(=O)O)=C(CSc4nnnn4C)CS[C@H]23)c2ccc(O)cc2)C(=O)C1=O,-8.09%,–
COc1cccc(CN2CCC3(CC2)c2ccccc2[C@@H](NC(=O)c2ccccc2OC)[C@@H]3O)c1,-19.8%,–
CCCCC/C=C\C/C=C\C/C=C\CCCCCCC(N)=O,4.71%,–
Oc1ccc(Cl)c2c1CCC2,-0.737%,–
CN[C@@H]1[C@@H](O)[C@@H](O[C@@H]2[C@H](O)[C@H](O[C@H]3OC(CN)=CC[C@H]3N)[C@@H](N)C[C@H]2N)OCC1(C)O (some centres not stated),-1.11%,–
C/C=C(\C)C(=O)OC1C(OC(=O)C2(C)OC2C)c2cc3ccc(=O)oc3cc2OC1(C)C (configuration not stated),4.77%,–
C[C@@]12CC[C@H]3[C@@H](CC[C@]4(O)C[C@H](O)CC[C@@]34C=O)[C@]1(O)CC[C@@H]2C1=CC(=O)OC1,–,1.26 µM (active)
CC(C)=CCC[C@]1(C)[C@@H](CC=C(C)C)C[C@@]2(CC=C(C)C)C(=O)[C@]1(C(=O)C(C)C)C(=O)C(CC=C(C)C)=C2O,–,12.6 µM (active)
O=C(O)C1=CCCN(CCON=C(c2ccccc2)c2ccccc2)C1,inactive,–
COc1ccc(Nc2ncnc3ccc(OC)cc23)cc1,4.87%,–
CCOC(=O)C1=C(C(=O)OCC)C(C(=O)OCC)N(S(=O)(=O)C(F)(F)F)c2ccccc21 (configuration not stated),-6.28%,–
COC(=O)CC1c2ccccc2C(Cc2ccc(OC)cc2)=C(C)N1C(=O)OC (configuration not stated),25.9% [at 8.59 µM] and -25.2% [at 8.59 µM],–
COc1ccc(CCC(=O)c2c(O)cc(OC3OC(CO)C(O)C(O)C3O[C@@H]3OC(C)C(O)C(O)C3O)cc2O)cc1O (some centres not stated),-1.94%,–
Cc1ccc(/C(=C/CN2CCCC2)c2ccccn2)cc1,inactive,–

SMILES,"activity change, negative = inhibition",Potency
CC(O)(COc1ccccc1)c1ccc2c(c1)CN(Cc1cn[nH]c1-c1ccc(F)cc1)CCO2 (configuration not stated),-20.1%,–
CC[C@@]12C=C(/C=C/c3ccccc3)[C@](CC)(C1)[C@H](c1ccccc1)CC2=O,4.3%,–
Cc1cccc(CN2CCN(C3CN(Cc4cn(Cc5ccccc5F)nn4)S(=O)(=O)C3)CC2)c1 (configuration not stated),23.5%,–
CCCC[C@]12Cc3cc(C#N)ccc3[C@H](O1)c1c(cc(-c3ccccc3)oc1=O)O2,20.3% [at 8.59 µM],–
CCOC(=O)CN1C(=O)NC(CCc2ccccc2)C(C(C)=O)=C1C (configuration not stated),-20.9% [at 8.59 µM],–
COC(=O)C12C[C@@H](C)C3C(C)C(c4ccccc4C31)N2C(=O)C(F)(F)F (some centres not stated),4.36% [at 8.59 µM],–
CC(C)(O)CCC(O)[C@@](C)(O)C1CC[C@]2(O)C3=CC(=O)C4CC(O)C(O)C[C@]4(C)C3CC[C@]12C (some centres not stated),-0.611%,–
CCOC(=O)C1=NO[C@@]2(C=C(Br)C(=O)[C@H]3O[C@H]32)C1,-19.1%,–
Oc1c(Cl)cc(Cl)c(Cl)c1Cc1c(O)c(Cl)cc(Cl)c1Cl,–,6.31 µM (active)
CC1=C(/C=C/C(C)=C/C=C/C(C)=C/C=C/C=C(C)/C=C/C=C(C)/C=C/C2=C(C)CCCC2(C)C)C(C)(C)CCC1,9.81%,–
CO[C@@H]1C[C@@H](C[C@H]2CC[C@H](C)[C@@H]([C@@H](C)C(=O)O)O2)O[C@]2(O[C@](C)([C@H]3CC[C@@](C)(C4OC([C@H]5O[C@@](O)(CO)[C@H](C)C[C@@H]5C)C[C@@H]4C)O3)C[C@H]2C)[C@@H]1C (some centres not stated),–,3.16 µM (active)
COC1=C[C@H](C(=O)N[C@H]2CCCC[C@H]2NC(C)=O)[C@H](C)[C@@H](c2ccccc2)CC1=O,-1.51% [at 8.59 µM],–
O=C(O)CCC(=O)O,-0.191%,–
Cc1nc2cc(NC(=O)[C@@H]3C[C@@H](Sc4ccccn4)CN3Cc3ccccc3C)ccc2s1,-6.47%,–
O=c1c(O)c(-c2ccc(O)cc2)oc2ccccc12,-13.3%,–
Cc1c(O)cc(O)c2c(=O)c(-c3ccc(O)cc3)coc12,9.52%,–
COC(=O)[C@H](CC(C)C)NS(=O)(=O)c1c(F)cccc1F,15.1%,–
COC(=O)C12C[C@H](C)C3C(C)C(c4ccccc4C31)N2C(=O)C(F)(F)F (some centres not stated),4.09% [at 8.59 µM],–
CCC1CN(CCNC(=O)c2cccc(C)n2)Cc2cc(OC)ccc2O1 (configuration not stated),-1.6%,–
C=CCC(C)(O)c1ccco1 (configuration not stated),-0.27%,–
COc1ccc(C2CC(=O)Oc3ccc(C(C)(C)C)cc32)cc1 (configuration not stated),-3.99%,–
COCC(=O)Nc1cc(C(=O)N2CCCC(c3ccccc3)CC2)c2c(c1)nc(-c1ccncc1)n2C (configuration not stated),-11.7%,–
COc1ccc(CC(N)C(=O)NC2C(O)[C@H](n3cnc4c(N(C)C)ncnc43)O[C@@H]2CO)cc1 (some centres not stated),–,3.98 µM (active)
Cc1cccc(CNc2ccnc(-c3cccnc3)n2)c1,-0.505%,–
O=c1cc(-c2ccc(O)cc2)oc2c([C@@H]3O[C@H](CO)[C@@H](O)[C@H](O)[C@H]3O)c(O)cc(O)c12,-0.528%,–
